Data from PubChem BioAssay AID488789 (Broad Institute, 2010).
Results with a measured potency or affinity are listed apart. Records with an inconclusive call do not appear. The source made the active and inactive calls.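 The calls were made as follows: active = samples whose fitted half-maximal inhibition concentration is no more than ten times the top valid dose tested; inconclusive = flat response between -70 and -30, or invalid curve fit; inactive = flat within 30 of zero, potency above limit, or signal rising.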

Target: Trypsin (Sus scrofa) (UniProt P00761)
Assay: porcine trypsin inhibitors, dose response, selectivity assay for Rce1 protease inhibitor project, biochemical, quenched peptide fluorescence, cherry-pick (AID 488789);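 also: more negative means stronger trypsin inhibition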
Conditions: quenched peptide cleavage fluorescence; series mostly up to 10 µM

Chain of Trypsin (Sus scrofa) (P00761 whole entry, looked up): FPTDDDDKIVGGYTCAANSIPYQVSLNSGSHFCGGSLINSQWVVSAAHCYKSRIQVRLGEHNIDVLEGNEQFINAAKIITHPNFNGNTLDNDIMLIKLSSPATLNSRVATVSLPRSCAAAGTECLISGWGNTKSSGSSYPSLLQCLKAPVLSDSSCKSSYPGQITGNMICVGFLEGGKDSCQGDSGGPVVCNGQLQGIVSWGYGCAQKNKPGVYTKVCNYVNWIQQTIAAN

outcome, inactive:
COc1cc2ccccc2cc1C(=O)N(CCN(C)C)c1nc2ccc(C)cc2s1, O=C1CN(S(=O)(=O)c2ccc([N+](=O)[O-])cc2)CC(=O)N1, COc1ccccc1-c1nnc2sc(-c3ccc(N(C)C)cc3)nn12, Cc1cccc2sc(N(CCN(C)C)C(=O)c3ccc4ccccc4c3)nc12, CC1Oc2ccccc2C=C1/C=N/NC(=O)[C@@H](C)NC(=O)OC(C)(C)C (stereo not given in full), Cc1cc(N2CCN(C(c3ccccc3)c3ccccc3)CC2)n2ncnc2n1, CC(CCc1ccccc1)NCC(O)c1ccc(O)c(C(N)=O)c1 (stereo not given), Cc1ccc(C(=O)c2c3ccc(C(F)(F)F)cc3[n+]([O-])n2CCCC(N)=O)cc1, CC(=O)OCC(=O)[C@@]12OC3(CCCC3)O[C@@H]1C[C@H]1[C@@H]3CCC4=CC(=O)C=C[C@]4(C)[C@@]3(F)[C@@H](O)C[C@@]12C, COc1ccc(CCN(C)C(=O)c2ccc(S(=O)(=O)Nc3ccccc3C)cc2)cc1OC, CCN(CC)CCNC(=O)CSc1c2c(nc3cc(Cl)ccc13)CCCC2, COc1cccc(CNc2nc3nc(C)cc(C)n3n2)c1, COc1ccc(-c2oc3ncn(Cc4ccco4)c(=N)c3c2-c2ccc(OC)cc2)cc1, C[C@@]12CCC=C[C@H]1[C@H](c1ccc(/C=C/c3ccccc3)cc1F)N(Cc1ccccc1)C2=O, COCCN1C(=O)/C(=C/c2ccc(Oc3ccc([N+](=O)[O-])cn3)c(OC)c2)SC1=Nc1ccccc1
